The values below come from ChEMBL document CHEMBL1961873, “Compounds: GSK PKIS; Assays: Nanosyn kinase panel” (2012).

Usually inhibition stands for the relative decrease from the control value, in per cent.

In one experiment the target is T1, Inhibitor of nuclear factor kappa-B kinase subunit epsilon (Homo sapiens) (UniProt Q14164).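 Also: reported values are averaged percent inhibition figures against human IKKε.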
T1 sequence (whole entry): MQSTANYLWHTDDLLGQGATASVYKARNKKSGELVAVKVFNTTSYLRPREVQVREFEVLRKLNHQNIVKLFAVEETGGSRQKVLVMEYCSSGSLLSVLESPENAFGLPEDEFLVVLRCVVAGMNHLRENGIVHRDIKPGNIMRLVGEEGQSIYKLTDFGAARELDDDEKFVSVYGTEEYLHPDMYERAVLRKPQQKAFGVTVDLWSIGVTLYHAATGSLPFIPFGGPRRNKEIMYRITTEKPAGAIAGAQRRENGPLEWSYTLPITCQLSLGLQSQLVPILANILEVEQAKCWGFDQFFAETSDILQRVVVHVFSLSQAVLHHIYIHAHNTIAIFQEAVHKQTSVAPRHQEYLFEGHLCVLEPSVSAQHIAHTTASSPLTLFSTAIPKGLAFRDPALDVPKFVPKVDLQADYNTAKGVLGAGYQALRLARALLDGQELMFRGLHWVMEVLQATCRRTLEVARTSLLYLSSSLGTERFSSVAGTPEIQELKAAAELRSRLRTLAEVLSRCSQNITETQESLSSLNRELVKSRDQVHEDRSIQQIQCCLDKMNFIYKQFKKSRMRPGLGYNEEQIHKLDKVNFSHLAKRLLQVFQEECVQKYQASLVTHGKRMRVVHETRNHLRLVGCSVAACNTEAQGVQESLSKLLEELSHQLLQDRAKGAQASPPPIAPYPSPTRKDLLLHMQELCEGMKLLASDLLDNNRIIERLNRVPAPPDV
The settings on record: at 1 µM.
Consider `CCc1ccc(Oc2nccc(-c3c(-c4ccc(F)cc4)ncn3C3CCNCC3)n2)cc1`, for which the inhibition amounted to 6.86%.
With `C#Cc1cccc(Nc2ncnc3ccc(OCCCCNCCS(C)(=O)=O)cc23)c1`, the inhibition turned out to be 9.33%.
For `NC(=O)c1ccc(Oc2nccc(-c3c(-c4ccc(F)cc4)ncn3C3CCNCC3)n2)cc1`, the inhibition came to 7.38%.
Take `COC(=O)Nc1nc2ccc(Sc3ccc(NC(=O)Nc4cc(C(F)(F)F)ccc4F)cc3)cc2[nH]1`: the inhibition was -1.36%.
For the molecule `CCC(=O)Nc1ccc(C)c(-c2ccc(C(=O)NCC3CC3)cc2)c1`, the inhibition turned out to be 4.21%.
Still for that read-out and setting: for `COc1cccc(-n2cnc3c(N/N=C/c4ccncc4)ncnc32)c1` the value was 4.51%.
On the same count and under the same terms, for `Cc1ccc(C(=O)NC2CCC2)cc1-c1ccc(C(=O)NCC2CC2)cc1` the value was 2.96%; for `c1ccc(-c2n[nH]cc2-c2ccnc(-c3ccc(OCCN4CCOCC4)cc3)c2)nc1`, -6.6%; for `O=C1NC(=O)C(c2cccc(Cl)c2)=C1Nc1ccc(Cl)c(C(=O)O)c1`, 6.69%.
Same read-out and setting: in the case of `C[C@@H](Oc1cc(-n2cnc3ccc(OC4CCN(C)CC4)cc32)sc1C(N)=O)c1ccccc1Cl` it was 6.16%; in that of `CS(=O)(=O)CCNCc1ccc(-c2ccc3ncnc(Nc4ccc(OCc5ccccc5)c(Br)c4)c3c2)o1`, 4.71%; in that of `COc1cc(N2CCN(C(C)C)CC2)ccc1Nc1nc(Nc2ccc(F)cc2C(=O)NC[C@@H](O)CO)c2cc[nH]c2n1`, 10.3%.
As to `Clc1ccc(CNc2nccc(-c3cnn4ncccc34)n2)cc1`, the inhibition is -0.99%.
Regarding `COc1cc(Nc2ncc(-c3ccccc3)o2)cc(OC)c1OC`, the inhibition came out at 1.15%.
On the same count and under the same terms, for `O=C(Nc1n[nH]c2nc(-c3ccc(O)cc3)c(Br)cc12)C1CC1` the value was 12.2%; for `Fc1ccc(-c2ncn(C3CCNCC3)c2-c2ccnc(Oc3ccc4c(c3)OCO4)n2)cc1`, 5.91%.
Still for that read-out and setting: for `NC(=O)c1cc(-c2ccncc2)cc(-c2ccccc2)c1N` the value was 14.9%.
In the case of `Fc1ccc(-c2ncn(C3CCNCC3)c2-c2ccnc(Oc3ccc(Oc4ccccc4)cc3)n2)cc1`, the inhibition was 6.34%.

The target of a further experiment is T2, Serine/threonine-protein kinase Nek1 (Homo sapiens) (UniProt Q96PY6).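 Also: mean percent inhibition of NEK1 kinase, from the GSK PKIS (published kinase inhibitor set) screening panel.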
T2 sequence (whole entry): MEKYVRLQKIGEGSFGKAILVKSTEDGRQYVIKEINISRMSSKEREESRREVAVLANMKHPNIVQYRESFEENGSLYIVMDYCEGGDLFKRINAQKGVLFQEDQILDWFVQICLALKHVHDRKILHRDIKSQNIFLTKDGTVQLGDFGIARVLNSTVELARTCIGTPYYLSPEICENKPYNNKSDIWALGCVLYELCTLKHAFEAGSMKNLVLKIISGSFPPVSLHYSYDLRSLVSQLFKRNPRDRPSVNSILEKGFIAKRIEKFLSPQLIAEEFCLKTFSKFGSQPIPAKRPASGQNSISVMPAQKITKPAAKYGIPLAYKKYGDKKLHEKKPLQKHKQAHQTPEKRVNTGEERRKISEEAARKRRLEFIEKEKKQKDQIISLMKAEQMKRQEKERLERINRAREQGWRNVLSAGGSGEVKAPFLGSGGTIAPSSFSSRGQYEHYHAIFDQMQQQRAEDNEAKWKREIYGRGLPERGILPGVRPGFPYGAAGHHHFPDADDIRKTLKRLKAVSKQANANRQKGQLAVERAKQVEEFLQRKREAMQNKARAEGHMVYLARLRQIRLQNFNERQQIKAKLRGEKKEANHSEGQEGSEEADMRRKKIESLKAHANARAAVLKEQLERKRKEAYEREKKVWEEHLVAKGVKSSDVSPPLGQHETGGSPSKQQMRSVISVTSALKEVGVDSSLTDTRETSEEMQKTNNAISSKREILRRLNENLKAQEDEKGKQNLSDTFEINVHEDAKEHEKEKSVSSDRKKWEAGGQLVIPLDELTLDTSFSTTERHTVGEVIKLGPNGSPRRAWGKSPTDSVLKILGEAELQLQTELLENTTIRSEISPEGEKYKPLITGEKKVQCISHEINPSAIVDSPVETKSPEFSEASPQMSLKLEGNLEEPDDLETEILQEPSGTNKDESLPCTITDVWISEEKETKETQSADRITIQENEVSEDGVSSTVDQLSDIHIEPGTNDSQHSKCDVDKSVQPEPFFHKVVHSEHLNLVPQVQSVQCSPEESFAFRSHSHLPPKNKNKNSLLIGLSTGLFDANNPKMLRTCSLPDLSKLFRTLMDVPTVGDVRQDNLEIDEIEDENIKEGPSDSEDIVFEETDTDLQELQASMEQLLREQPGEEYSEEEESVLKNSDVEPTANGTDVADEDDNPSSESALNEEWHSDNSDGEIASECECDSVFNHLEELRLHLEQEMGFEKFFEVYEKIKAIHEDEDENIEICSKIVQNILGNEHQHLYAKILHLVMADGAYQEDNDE
The settings on record: at 0.1 µM.
On to `CN1CCN(CCCNc2nc3ccc(Oc4ccc(NC(=O)Nc5cc(C(F)(F)F)ccc5F)cc4)cc3[nH]2)CC1`, for which the inhibition turned out to be 1.41%.
As for `NS(=O)(=O)c1ccc(N/N=C2\C(=O)Nc3ccc(-c4cnco4)cc32)cc1`, the inhibition was found to be 0.9%.
For the molecule `O=C1Nc2ccccc2/C1=C/Nc1ccc(-n2cncn2)cc1`, the inhibition amounted to 2.46%.
In the case of `Cc1nnc(-c2ccc(C)c(-c3ccc(C(=O)NCc4ccc(Cl)cc4)cc3)c2)o1`, the inhibition was 2.48%.
With `CN(C)CCCNc1nccc(-c2c(-c3ccc(F)cc3)nn3cc(C(F)(F)F)ccc23)n1`, the inhibition was 2.23%.
For `COc1ccc2ncn(-c3cc(O[C@H](C)c4ccccc4Cl)c(C(N)=O)s3)c2c1`, the inhibition came out at 4.81%.
Turning to `CCS(=O)(=O)c1ccc(OC)c(Nc2ncc(-c3cccc(-c4ccccc4F)c3)o2)c1`, the inhibition came to 1.03%.
As to `O=C(Nc1n[nH]c2cc(-c3ccccc3)ccc12)C1CC1`, the inhibition came out at 1.53%.
Take `COc1ccc(-c2ccc3c(NC(=O)C4CC4)n[nH]c3n2)cc1`: the inhibition worked out at 0.44%.
As to `COc1cc(Nc2ncc3c(C)nc(-c4cccc(C(F)(F)F)c4)n3n2)cc(OC)c1OC`, the inhibition was 4.76%.
As for `Cc1ccc(NC(=O)c2ccoc2)cc1-c1ccc(C(=O)NCC2CC2)cc1`, the inhibition turned out to be 1.2%.
On to `Fc1ccc(-c2nc3n(c2-c2ccncc2)CCS3)cc1`, for which the inhibition came to 2.77%.
For `NS(=O)(=O)c1ccc(N/N=C2\C(=O)Nc3ccc(C(=O)NCCCn4ccnc4)cc32)cc1`, the inhibition worked out at 2.1%.
For the molecule `CCN(CC)Cc1ccc(Nc2nccc(-c3cnn4ncccc34)n2)cc1`, the inhibition worked out at 2.8%.
Consider `NC(=O)c1cc(-c2ccc(F)cc2)cc(-c2ccncc2)c1N`, for which the inhibition was found to be 1.62%.
Consider `Nc1nccc(-c2c(-c3ccc(F)cc3)ncn2C2CCC(O)CC2)n1` (configuration not stated), for which the inhibition was -1.36%.
`CCc1ccc(Oc2nccc(-c3c(-c4ccc(F)cc4)ncn3C3CCNCC3)n2)cc1`: the inhibition amounted to 2.27%.
As for `C#Cc1cccc(Nc2ncnc3ccc(OCCCCNCCS(C)(=O)=O)cc23)c1`, the inhibition was determined as 3.06%.
For the molecule `NC(=O)c1ccc(Oc2nccc(-c3c(-c4ccc(F)cc4)ncn3C3CCNCC3)n2)cc1`, the inhibition came to 4.02%.
As to `COC(=O)Nc1nc2ccc(Sc3ccc(NC(=O)Nc4cc(C(F)(F)F)ccc4F)cc3)cc2[nH]1`, the inhibition is -0.58%.
`CCC(=O)Nc1ccc(C)c(-c2ccc(C(=O)NCC3CC3)cc2)c1`: the inhibition came out at 2.34%.
As for `COc1cccc(-n2cnc3c(N/N=C/c4ccncc4)ncnc32)c1`, the inhibition was 0%.
Turning to `Cc1ccc(C(=O)NC2CCC2)cc1-c1ccc(C(=O)NCC2CC2)cc1`, the inhibition is 0.93%.
For the molecule `c1ccc(-c2n[nH]cc2-c2ccnc(-c3ccc(OCCN4CCOCC4)cc3)c2)nc1`, the inhibition stood at 1.71%.
Still for that read-out and setting: in the case of `O=C1NC(=O)C(c2cccc(Cl)c2)=C1Nc1ccc(Cl)c(C(=O)O)c1` it was 2.39%.
The same measure, in the same setting: in the case of `C[C@@H](Oc1cc(-n2cnc3ccc(OC4CCN(C)CC4)cc32)sc1C(N)=O)c1ccccc1Cl` it was 9.13%; in that of `CS(=O)(=O)CCNCc1ccc(-c2ccc3ncnc(Nc4ccc(OCc5ccccc5)c(Br)c4)c3c2)o1`, 1.95%; in that of `COc1cc(N2CCN(C(C)C)CC2)ccc1Nc1nc(Nc2ccc(F)cc2C(=O)NC[C@@H](O)CO)c2cc[nH]c2n1`, 2.75%.
`Clc1ccc(CNc2nccc(-c3cnn4ncccc34)n2)cc1`: the inhibition was 0.32%.
With `COc1cc(Nc2ncc(-c3ccccc3)o2)cc(OC)c1OC`, the inhibition was -1.04%.
`O=C(Nc1n[nH]c2nc(-c3ccc(O)cc3)c(Br)cc12)C1CC1`: the inhibition came to 3.52%.
As for `Fc1ccc(-c2ncn(C3CCNCC3)c2-c2ccnc(Oc3ccc4c(c3)OCO4)n2)cc1`, the inhibition stood at 3.2%.
Turning to `NC(=O)c1cc(-c2ccncc2)cc(-c2ccccc2)c1N`, the inhibition was 3.64%.
For the molecule `Fc1ccc(-c2ncn(C3CCNCC3)c2-c2ccnc(Oc3ccc(Oc4ccccc4)cc3)n2)cc1`, the inhibition was found to be 1.09%.
